Structures can show the parent of a compound that is named as a salt. ± gives the standard deviation or the standard deviation of the averaged measurements.
How the values were obtained:
Settings in all cases: 25 µM; exposure: 24-48 hpf
[1] = test system: Danio rerio Tg(wt1b:EGFP) embryo, pronephros; experiment: glomerular separation, fold change vs DMSO control; higher = glomeruli further apart (abnormal)
Procedure, shortened: (§1)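 Distances and angles describing the pronephros were computed by a Fiji macro from 16 reference points set manually on maximum projections of dorsal images. These images came from dechorionated Tg(wt1b:EGFP) zebrafish embryos held in agarose-filled 96-well plates after exposure to 25 μM compound in 0.5% DMSO, in HEPES-buffered E3 with 0.003% PTU, from 24 to 48 hpf at 28.5°C. Any value more than 2 SD from the feature mean was excluded. Features are stated as fold change relative to the mean of same-day DMSO-treated embryos.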

[2] = test system: Danio rerio Tg(wt1b:EGFP) embryo, pronephros; experiment: glomerular width (mean of left and right), fold change vs DMSO control; higher = wider glomerulus
Procedure, shortened: as §1

[3] = test system: Danio rerio Tg(wt1b:EGFP) embryo, pronephros; experiment: fraction of imaged embryos annotated as normal kidney; higher = less nephrotoxic; extreme values may be limits of the assay
Procedure, shortened: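 Zebrafish embryos carrying Tg(wt1b:EGFP) were dechorionated and exposed to 25 μM compound (0.5% DMSO) between 24 and 48 hpf at 28.5°C. Their pronephroi were imaged by widefield fluorescence, and each embryo was classed by hand from maximum projections. The measure is the fraction of embryos per treatment falling in the normal-kidney category.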

[4] = test system: Danio rerio Tg(wt1b:EGFP) embryo, pronephros; experiment: pronephric angle neck segment to proximal convoluted tubule (mean of left and right), fold change vs DMSO control; higher = larger pronephric angle
Procedure, shortened: as §1

In the case of CCc1cccc(CC)c1NC(=O)CN(CC(=O)O)CC(=O)O [Etifenin], the glomerular separation [1] is reported as 1.34 ± 0.55, the glomerular width [2] is reported as 1.052 ± 0.01 and the “fraction of imaged embryos annotated as normal kidney” value (from here on “fraction of imaged embryos annotated”) [3] is reported as 0.667. For the same molecule, the “pronephric angle neck segment” value [4] was 1.01 ± 0.015.
In the case of CC(CN(C)C)CN1c2ccccc2Sc2ccccc21 (stereo unspecified) [Trimeprazine tartrate], the glomerular separation [1] is reported as 0.739 ± 0.27, the glomerular width [2] is reported as 0.9878 ± 0.0068 and the “fraction of imaged embryos annotated” value [3] is reported as 0.833. The “pronephric angle neck segment” value [4] was 1.01 ± 0.0053.
For Oc1ccc(OCc2ccccc2)cc1 [Monobenzone], the glomerular separation [1] was 2.85 ± 1.3, the glomerular width [2] was 0.753 ± 0.068 and the “fraction of imaged embryos annotated” value [3] was 0.25. The “pronephric angle neck segment” value [4] was 1.21 ± 0.018.
For CC(=O)N1CCN(c2ccc(OCC3COC(Cn4ccnc4)(c4ccc(Cl)cc4Cl)O3)cc2)CC1 (stereo unspecified) [Ketoconazole], the glomerular separation [1] was 0.931 ± 0.28, the glomerular width [2] was 1.01 ± 0.082 and the “fraction of imaged embryos annotated” value [3] was 0.75. The “pronephric angle neck segment” value [4] was 0.994 ± 0.04.
With Nc1nc(=O)n([C@@H]2CS[C@H](CO)O2)cc1F [(-)-Emtricitabine] the glomerular separation [1] was 1.08 ± 0.4, the glomerular width [2] was 1.06 ± 0.019 and the “fraction of imaged embryos annotated” value [3] was 0.917. The “pronephric angle neck segment” value [4] was 0.999 ± 0.073.
In the case of CC(=O)OCC(=O)[C@@]12OC(C)(C)O[C@@H]1C[C@H]1[C@@H]3C[C@H](F)C4=CC(=O)C=C[C@]4(C)[C@@]3(F)[C@@H](O)C[C@@]12C [Fluocinonide], the glomerular separation [1] is reported as 1.04 ± 0.63, the glomerular width [2] is reported as 1.4 ± 0.044 and the “fraction of imaged embryos annotated” value [3] is reported as 0.417. For the same molecule, the “pronephric angle neck segment” value [4] was 1.05 ± 0.067.
For COc1cc([C@@H]2c3cc4c(cc3[C@@H](O[C@@H]3O[C@@H]5CO[C@@H](C)O[C@H]5[C@H](O)[C@H]3O)[C@H]3COC(=O)[C@H]23)OCO4)cc(OC)c1O [Etoposide], the glomerular separation [1] was 0.917 ± 0.24, the glomerular width [2] was 1.052 ± 0.0085 and the “fraction of imaged embryos annotated” value [3] was 0.75. The “pronephric angle neck segment” value [4] was 0.982 ± 0.013.
In the case of O=C(CCCN1CC=C(n2c(=O)[nH]c3ccccc32)CC1)c1ccc(F)cc1 [Droperidol], the glomerular separation [1] is reported as 1.38 ± 0.42, the glomerular width [2] is reported as 0.84901 ± 0.00078 and the “fraction of imaged embryos annotated” value [3] is reported as 0.667. For the same molecule, the “pronephric angle neck segment” value [4] was 1.04 ± 0.046.
In the case of N=C(N)NCc1cccc(I)c1 [Iobenguane sulfate], the glomerular separation [1] is reported as 0.901 ± 0.19, the glomerular width [2] is reported as 1.02 ± 0.015 and the “fraction of imaged embryos annotated” value [3] is reported as 1. For the same molecule, the “pronephric angle neck segment” value [4] was 1.02 ± 0.035.
With CC(=O)Oc1ccc(C(c2ccc(OC(C)=O)cc2)c2ccccn2)cc1 [Bisacodyl] the glomerular separation [1] was 0.927 ± 0.28, the glomerular width [2] was 0.957 ± 0.038 and the “fraction of imaged embryos annotated” value [3] was 0.917. For the same molecule, the “pronephric angle neck segment” value [4] was 1.01 ± 0.016.
With NC1CCN(c2c(F)cc3c(=O)c(C(=O)O)cn(C4CC4)c3c2Cl)C1 (stereo unspecified) [Clinafloxacin] the glomerular separation [1] was 1.2 ± 0.45, the glomerular width [2] was 1.03 ± 0.087 and the “fraction of imaged embryos annotated” value [3] was 1. For the same molecule, the “pronephric angle neck segment” value [4] was 0.962 ± 0.038.
For CN1C(C(=O)Nc2ccccn2)=C(O)c2sccc2S1(=O)=O [Tenoxicam], the glomerular separation [1] was 0.97 ± 0.16, the glomerular width [2] was 0.985 ± 0.022 and the “fraction of imaged embryos annotated” value [3] was 0.917. For the same molecule, the “pronephric angle neck segment” value [4] was 0.999 ± 0.028.
In the case of COc1ccc(OC)c(C(O)CNC(=O)CN)c1 (stereo unspecified) [Midodrine hydrochloride], the glomerular separation [1] is reported as 0.483 ± 0.2, the glomerular width [2] is reported as 1.2 ± 0.062 and the “fraction of imaged embryos annotated” value [3] is reported as 0.833. The “pronephric angle neck segment” value [4] was 0.765 ± 0.013.
For CC(C)/N=c1\cc2n(-c3ccc(Cl)cc3)c3ccccc3nc-2cc1Nc1ccc(Cl)cc1 [Clofazimine], the glomerular separation [1] was 1.02 ± 0.29, the glomerular width [2] was 1.06 ± 0.056 and the “fraction of imaged embryos annotated” value [3] was 0.75. The “pronephric angle neck segment” value [4] was 0.961 ± 0.0097.
For COC(=O)Nc1nc2cc([S+]([O-])c3ccccc3)ccc2[nH]1 (stereo unspecified) [Oxfendazol], the glomerular separation [1] was 1.06 ± 0.33, the glomerular width [2] was 1.05 ± 0.043 and the “fraction of imaged embryos annotated” value [3] was 0.833. The “pronephric angle neck segment” value [4] was 1.036 ± 0.006.
With Oc1ccc(C2CNCCc3c2cc(O)c(O)c3Cl)cc1 (stereo unspecified) [Fenoldopam] the glomerular separation [1] was 0.757 ± 0.32, the glomerular width [2] was 1.01 ± 0.038 and the “fraction of imaged embryos annotated” value [3] was 0.917. The “pronephric angle neck segment” value [4] was 0.979 ± 0.053.
With CCN(Cc1ccncc1)C(=O)C(CO)c1ccccc1 (stereo unspecified) [Tropicamide] the glomerular separation [1] was 0.966 ± 0.68, the glomerular width [2] was 1.08 ± 0.027 and the “fraction of imaged embryos annotated” value [3] was 0.75. The “pronephric angle neck segment” value [4] was 0.987 ± 0.052.
COc1ccc(-c2ccc3cc(C(=O)O)ccc3c2)cc1C12CC3CC(CC(C3)C1)C2 [Adapalene] was tested, and the glomerular separation [1] was 0.97 ± 0.49, the glomerular width [2] was 0.993 ± 0.012 and the “fraction of imaged embryos annotated” value [3] was 0.833. The “pronephric angle neck segment” value [4] was 1.1 ± 0.0022.
In the case of O=S(=O)(O)CCS [Mesna], the glomerular separation [1] is reported as 0.716 ± 0.21, the glomerular width [2] is reported as 1.07 ± 0.057 and the “fraction of imaged embryos annotated” value [3] is reported as 1. The “pronephric angle neck segment” value [4] was 1.07 ± 0.047.
For COC(=O)C1=C(C)NC(C)=C(C(=O)OCCN(C)Cc2ccccc2)C1c1cccc([N+](=O)[O-])c1 (stereo unspecified) [Nicardipine hydrochloride], the glomerular separation [1] was 1.13 ± 0.73, the glomerular width [2] was 1 ± 0.027 and the “fraction of imaged embryos annotated” value [3] was 0.909. The “pronephric angle neck segment” value [4] was 1.01 ± 0.036.
With CC(=O)OCC(=O)[C@@]1(OC(C)=O)[C@@H](C)C[C@H]2[C@@H]3C[C@H](F)C4=CC(=O)C=C[C@]4(C)[C@@]3(F)[C@@H](O)C[C@@]21C [Diflorasone Diacetate] the glomerular separation [1] was 1.52 ± 0.52, the glomerular width [2] was 1.32 ± 0.052 and the “fraction of imaged embryos annotated” value [3] was 0.727. The “pronephric angle neck segment” value [4] was 0.973 ± 0.059.
In the case of CCN(CC)CCOCCOC(=O)C1(c2ccccc2)CCCC1 [Carbetapentane citrate], the glomerular separation [1] is reported as 0.953 ± 0.34, the glomerular width [2] is reported as 0.949 ± 0.062 and the “fraction of imaged embryos annotated” value [3] is reported as 0.75. For the same molecule, the “pronephric angle neck segment” value [4] was 1.06 ± 0.11.
With Cn1c(NCCN(CCO)CCCc2ccc([N+](=O)[O-])cc2)cc(=O)n(C)c1=O [Nifekalant] the glomerular separation [1] was 0.925 ± 0.31, the glomerular width [2] was 0.965 ± 0.033 and the “fraction of imaged embryos annotated” value [3] was 0.833. For the same molecule, the “pronephric angle neck segment” value [4] was 0.9169 ± 0.0049.
With Cc1nccn1CC1CCc2c(c3ccccc3n2C)C1=O (stereo unspecified) [Ondansetron Hydrochloride] the glomerular separation [1] was 1.05 ± 0.35, the glomerular width [2] was 1.011 ± 0.01 and the “fraction of imaged embryos annotated” value [3] was 0.833. The “pronephric angle neck segment” value [4] was 0.96132 ± 0.00094.
In the case of CC1(C)OC(=O)NC1=O [Dimethadione], the glomerular separation [1] is reported as 1.27 ± 0.36, the glomerular width [2] is reported as 0.89 ± 0.031 and the “fraction of imaged embryos annotated” value [3] is reported as 0.667. For the same molecule, the “pronephric angle neck segment” value [4] was 1.0483 ± 0.00042.
In the case of CCC(=O)[C@@]1(C)[C@H](C)C[C@H]2[C@@H]3CCC4=CC(=O)C=C[C@]4(C)[C@H]3[C@@H](O)C[C@@]21C [Rimexolone], the glomerular separation [1] is reported as 1.28 ± 0.36, the glomerular width [2] is reported as 1.02 ± 0.017 and the “fraction of imaged embryos annotated” value [3] is reported as 0.333. The “pronephric angle neck segment” value [4] was 0.965 ± 0.031.
In the case of CN(C)CCCC1(c2ccc(F)cc2)OCc2cc(C#N)ccc21 (stereo unspecified) [Citalopram Hydrobromide], the glomerular separation [1] is reported as 1.21 ± 0.7, the glomerular width [2] is reported as 0.991 ± 0.035 and the “fraction of imaged embryos annotated” value [3] is reported as 0.667. For the same molecule, the “pronephric angle neck segment” value [4] was 0.956 ± 0.032.
CN(C)CCOc1ccc(/C(=C(/CCCl)c2ccccc2)c2ccccc2)cc1 [Toremifene] was tested, and the glomerular separation [1] was 0.881 ± 0.39, the glomerular width [2] was 0.904 ± 0.08 and the “fraction of imaged embryos annotated” value [3] was 0.917. For the same molecule, the “pronephric angle neck segment” value [4] was 1.04 ± 0.018.
In the case of CC1=C(/C=C/C(C)=C/C=C/C(C)=C\C(=O)O)C(C)(C)CCC1 [Isotretinoin], the glomerular separation [1] is reported as 4.83 ± 2.1, the glomerular width [2] is reported as 0.525 ± 0.021 and the “fraction of imaged embryos annotated” value [3] is reported as 0. For the same molecule, the “pronephric angle neck segment” value [4] was 1.69 ± 0.022.

Source: the supplement of paper PMC7366291
